Results on 30 compounds are retold here after PubChem BioAssay (EPA / NIEHS).

Molecules are shown by their SMILES. Inconclusive results are not listed. Activity calls are given as the source filed them. How the source made its calls: active means hit-call score of the fitted dose curve at least 0.9, where 1 is the maximum; inconclusive means response in the unintended direction; inactive means score below 0.9.

Experiment [1] is described as follows: ACEA_AR_agonist_AUC_viability: ACEA Biosciences xCELLigence Real-Time Cell Analysis on Androgen Receptor Agonism for Viability (AID 2283775).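 On AC50: viability read 80 hours after compound addition.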 Summed up: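 22Rv1 cells; impedance growth kinetics; 8-pt 1:4 dilutions from 100 uM top final, ≤0.5% DMSO; n = 2; 80 h read; AUC viability, loss-of-signal vs DMSO.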
The nature of experiment [2]: ACEA_AR_antagonist_AUC_viability: ACEA Biosciences xCELLigence Real-Time Cell Analysis on Androgen Receptor Antagonism for Viability (AID 2283776).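 Further: 22Rv1 human prostate cancer cells growing on impedance electrode plates; hits lower the growth signal relative to DMSO meaning cytotoxicity.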 The method in brief:
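Real-time electrical impedance tracks 22Rv1 proliferation after continuous compound exposure (top 100 uM final, 1:4 steps, 8 concentrations). The 80 h area-under-curve serves as the cytotoxicity readout relative to DMSO.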

Experiment [3] in a line: ACEA_ER_AUC_viability: ACEA Biosciences xCELLigence Real-Time Cell Analysis on Estrogen Receptor Agonism for Viability (AID 2283782).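 Further: hit means loss of impedance signal meaning reduced cell growth or viability.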 The method in brief: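 Continuous-exposure impedance cell analysis uses T-47D cells in charcoal-stripped serum, eight 1:4 dilutions topping at 100 uM final, biological duplicate. Area under the growth curve at 80 h is fitted against DMSO baseline.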

As to `CCOCCOCCOCCO`, the outcome in experiment [1] and in experiment [2] was inactive.

Consider `CC(C)=CCC/C(C)=C\CO`, for which the compound was called inactive in experiment [2].

As for `CCCCCCCCO`, the call in experiment [1], in experiment [2] and in experiment [3] was inactive.

By AC50 is commonly meant the midpoint of the concentration-response curve, whichever way the signal moves. Turning to `CC(C)c1cccc(C(C)C)c1N1C(=O)c2ccc(O)cc2C1=O`, the AC50 in experiment [1] was 19.4 µM (active); in experiment [2], 17.6 µM (active); in experiment [3] it was 80.3 µM (active).

In the case of `CC[C@H]1CC[C@H](NCc2cc3c(cc2OC)[C@H]2C[C@H]2C(=O)N3C)[C@H](c2ccccc2)N1`, the AC50 in experiment [1] was 17.5 µM (active); in experiment [2], 18.2 µM (active); in experiment [3], 18.5 µM (active).

For the compound `CCCC(=O)OCC`, the compound was called inactive in experiment [2] and in experiment [3].

Regarding `Nc1cccc(N)c1`, the outcome in experiment [2] was inactive.

For the compound `CC(=O)OC[C@H]1O[C@@](COC(C)=O)(O[C@H]2O[C@H](COC(C)=O)[C@@H](OC(C)=O)[C@H](OC(C)=O)[C@H]2OC(C)=O)[C@@H](OC(C)=O)[C@@H]1OC(C)=O`, the call in experiment [2] was inactive.

Take `Cn1c(=O)cc(Oc2ccc(F)cc2F)c2cnc(NCC(C)(C)O)nc21`: the compound was called inactive in experiment [2].

For the compound `CCOC(=O)CC(CC(=O)OCC)(OC(C)=O)C(=O)OCC`, in experiment [2], the compound was classed as inactive.

Consider `C=CC(=C)CCC=C(C)C`, for which the compound was called inactive in experiment [1], in experiment [2] and in experiment [3].

Regarding `CCn1nc(Cc2ccccc2)cc1C1CCN(C[C@H]2C[C@H](N(C)[C@@H](C(=O)O)C(C)C)C[C@@H]2c2cccc(F)c2)CC1`, the AC50 in experiment [1] was 36 µM (active); in experiment [2] it was 45 µM (active); in experiment [3], 7.91 µM (active).

Take `CCOC(=O)c1ccc(C2CCC(NC[C@H](O)COc3ccc(O)c(NS(C)(=O)=O)c3)CC2)cc1` (stereo not given in full): the figures for the AC50 in experiment [2] and in experiment [3] were 24.4 µM (active) and 5.31 µM (active), respectively.

As to `CN(C)c1ccc(N=NS(=O)(=O)O)cc1`, in experiment [3], the result was inactive.

On to `CC(C)CCCCCCOC(=O)c1ccc(C(=O)OCCCCCCC(C)C)c(C(=O)OCCCCCCC(C)C)c1`, for which, in experiment [2], the outcome was inactive.

`CCCCC(CC)COC(=O)c1ccc(C(=O)OCC(CC)CCCC)cc1` (stereo not given): the result in experiment [2] was inactive. Further, in experiment [3], the AC50 is 80 µM (active).

Turning to `O=C(O)c1cc(N=Nc2ccc(S(=O)(=O)Nc3ccccn3)cc2)ccc1O`, the result in experiment [2] was inactive.

Turning to `COCCOCCOCCOC`, the AC50 in experiment [2] is 24.2 µM (active).

Regarding `CNS(=O)(=O)c1cc(C(=O)N2CCC(CCN3C4CCC3CC(n3c(C)nc5ccccc53)C4)(c3cccc(F)c3)CC2)c(Cl)cc1F` (stereo not given), in experiment [3], the AC50 was 19.2 µM (active).

Turning to `CCNc1ccccc1`, the call in experiment [1], in experiment [2] and in experiment [3] was inactive.

`CC(C)=CCCC(C)CCO` (stereo not given): the result in experiment [1], in experiment [2] and in experiment [3] was inactive.

Take `CCOC(=O)COc1ccc2c(c1)CC(NCC(O)c1cccc(Cl)c1)CC2` (stereo not given): the concentration at half-maximal activity (AC50) in experiment [1] is 63.6 µM (active); in experiment [2], 24.1 µM (active); in experiment [3], 16.2 µM (active).

Take `CCc1cc(SCc2sc(-c3ccc(C(F)(F)F)cc3)nc2CN2CCN(c3ccc(OC)cc3)CC2)ccc1OCC(=O)O`: the AC50 in experiment [3] is 34.5 µM (active).

Consider `CCCCCCCCCCCCCCCO`, for which the AC50 in experiment [1] is 78.9 µM (active); in experiment [2], 89.4 µM (active). Besides, the compound was called inactive in experiment [3].

With `Cc1c(-c2cccnc2)c2ccccc2n1CCCCC(=O)O`, the figures for the AC50 in experiment [1], in experiment [2] and in experiment [3] were 24.1 µM (active), 22.8 µM (active) and 17.3 µM (active), respectively.

Regarding `COc1ccc2sc(C(=O)Nc3nnn[nH]3)c(OC(C)C)c2c1`, the AC50 in experiment [1] is 9.32 µM (active); in experiment [2], 12.9 µM (active); in experiment [3], 9.87 µM (active).

For `O=C(OC[C@H]1O[C@@H](OC(=O)c2cc(O)c(O)c(OC(=O)c3cc(O)c(O)c(O)c3)c2)[C@H](OC(=O)c2cc(O)c(O)c(OC(=O)c3cc(O)c(O)c(O)c3)c2)[C@@H](OC(=O)c2cc(O)c(O)c(OC(=O)c3cc(O)c(O)c(O)c3)c2)[C@@H]1OC(=O)c1cc(O)c(O)c(OC(=O)c2cc(O)c(O)c(O)c2)c1)c1cc(O)c(O)c(OC(=O)c2cc(O)c(O)c(O)c2)c1`, in experiment [1], the AC50 was 26.3 µM (active). Further, the compound was called inactive in experiment [3].

Take `C[C@](N)(Cc1ccc(O)c(O)c1)C(=O)O`: the compound was called inactive in experiment [3].

`O=C(O)c1cccc(Oc2ccccc2)c1`: the outcome in experiment [2] and in experiment [3] was inactive.

As for `Cc1ccc(S(=O)(=O)O)cc1C`, the outcome in experiment [1], in experiment [2] and in experiment [3] was inactive.
